Measurements published in PubChem BioAssay (Tox21).
“And” between values parts separate entries of the source, which are not always exact repeats. Identical values can stand only once. Inconclusive results are not listed. A call without a number means that no potency is given here. Where a structure was tested more than once in an assay, its records may differ in their call. The source made the active and inactive calls. Unless noted, calls follow the shape of the dose curve; as a rule, active = well fitted curve in the direction sought with a large enough effect in the repeat runs; inconclusive = weak or mixed curves; inactive = no such curve, though single readings can be large; an effect the other way counts as inactive or inconclusive.

Legend:
[1] = biological target: Progesterone receptor (Homo sapiens) (UniProt P06401); experiment: qHTS assay to identify small molecule agonists of the progesterone receptor (PR) signaling pathway (AID 1346784; calls by dose curve; also: nearly all actives have a fitted effect of over 30% in size)
How it was run: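 Seed PR-UAS-bla HEK 293T cells (2% charcoal-stripped FBS), incubate 6 hr at 37C; add compounds in DMSO, 16 hr at 37C; add LiveBLAzer B/G substrate, 2 hr RT; read fluorescence intensity.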

[2] = biological target: Progesterone receptor (Homo sapiens) (UniProt P06401); experiment: qHTS assay to identify small molecule antagonists of the progesterone receptor (PR) signaling pathway (AID 1346795; active = well fitted inhibition curve with a large enough effect in the signal ratio in the repeat runs, not every such curve was filed as active; the % refers to the signal ratio)
How it was run: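 Screening used a GripTite HEK293T line with PR-responsive UAS-beta-lactamase. Cells were challenged with compound in the presence of 1 nM R5020 final for 16 hr at 37C; B/G FRET substrate, 2 hr room temperature, fluorescence.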

[3] = qHTS assay to identify small molecule antagonists of the progesterone receptor (PR) signaling pathway - cell viability counter screen (AID 1346798); also: series mostly up to about 92 µM; nearly all actives have a fitted effect of over 50% in size
How it was run: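 Measures cytotoxicity in parallel with the PR antagonist reporter read: HEK293T PR-UAS-bla cells get compound and R5020 for 16 hr, and remaining viable cells are quantified by CellTiter-Glo luminescence.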

[4] = qHTS assay to identify small molecule antagonists of the TGF-beta/Smad signaling pathway - cell viability counter screen (AID 1346824); also: nearly all actives have a fitted effect of over 50% in size
How it was run: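 Cytotoxicity counter-screen run in the same wells as the beta-lactamase Smad reporter read: CellTiter-Glo luminescence after 30 min at room temperature. HEK 293T SBE-bla cells had 5 hr compound exposure at 37 C with TGF-beta1 (0.25 ng/mL stock).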

[5] = qHTS assay to identify small molecule agonists of the TGF-beta/Smad signaling pathway - cell viability counter screen (AID 1346829); also: top concentration of the series differs between compounds; nearly all actives have a fitted effect of over 45% in size
How it was run: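 SBE-bla HEK 293T cells plated overnight, compound exposure 5 hr at 37 C. Viability read in the same wells by CellTiter-Glo luminescence after 30 min at room temperature, following the beta-lactamase read.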

[6] = qHTS assay to identify small molecule agonists of the TGF-beta/Smad signaling pathway (AID 1346859; active = well fitted activation curve with a large enough effect in the signal ratio in the repeat runs, not every such curve was filed as active; the % refers to the signal ratio; also: series mostly up to about 77 µM)
How it was run: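 Beta-lactamase reporter activity downstream of Smad binding elements was measured in stably transfected HEK 293T cells; compounds were incubated for 5 hr, substrate for 2 hr at room temperature.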

[7] = Human pregnane X receptor (PXR) small molecule agonists, qHTS cell viability counter screen (AID 1346977); also: nearly all actives have a fitted effect of over 50% in size; also: potency is read from the fitted curve at half-maximal effect
How it was run: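 After a 5hr pre-incubation, PXR-Luc HepG2 cells received compounds plus positive control in DMSO and were kept 24hr at 37C. Cell viability was quantified by fluorescence from CellTiter-Fluor added for the final hour.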

[8] = Caspase-3/7 induction in HepG2 cells by small molecules, qHTS assay (AID 1346978); also: nearly all actives have a fitted effect of over 15% in size; also: potency is read from the fitted curve at half-maximal effect
How it was run: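 Caspase-3/7 induction was measured by Caspase-Glo 3/7 luminescence (30 min, room temperature) after a 17 hr compound exposure of wild-type HepG2 cells seeded at 2,000 per well and pre-incubated 5 hr.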

[9] = Caspase-3/7 induction in CHO-K1 cells by small molecules, qHTS cell viability counter screen (AID 1346979); also: nearly all actives have a fitted effect of over 35% in size; also: potency is read from the fitted curve at half-maximal effect
How it was run: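 Multiplexed with Caspase-Glo 3/7 in CHO-K1 cells, this counter screen added CellTiter-Fluor after 16hr of compound exposure and recorded fluorescence 1hr later.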

[10] = Caspase-3/7 induction in CHO-K1 cells by small molecules, qHTS assay (AID 1346980); also: nearly all actives have a fitted effect of over 15% in size
How it was run: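 Luminescent Caspase-Glo 3/7 read (30min, room temperature) quantified apoptosis induction. Cells were wild-type CHO-K1, treated with compound for 17hr at 37 C and 5% CO2.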

[11] = Caspase-3/7 induction in HepG2 cells by small molecules, qHTS cell viability counter screen (AID 1346981); also: series mostly up to about 92 µM; nearly all actives have a fitted effect of over 30% in size
How it was run: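 After a 5-hr attachment period at 37 C and 5% CO2, wild-type HepG2 cells received compounds in DMSO. Sixteen hours later CellTiter-Fluor was dispensed and the fluorescent signal quantified after a further hour.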

[12] = biological target: Nuclear receptor subfamily 1 group I member 2 (Homo sapiens) (UniProt O75469); experiment: Human pregnane X receptor (PXR) small molecule agonists, qHTS assay (AID 1346982); also: nearly all actives have a fitted effect of over 35% in size
How it was run: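 Tox21 qHTS; PXR-Luc HepG2; compounds pinned from DMSO; 24 hr, 37 C; ONE-Glo luciferase detection, 30 min room temperature.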

[13] = biological target: Cytochrome P450 2D6 (Homo sapiens) (UniProt P10635); experiment: Cytochrome P450 Family 2 Subfamily D Member 6 (CYP2D6) small molecule antagonists: luciferase reporter qHTS assay (AID 1671196); also: nearly all actives have a fitted effect of over 50% in size; also: potency is read from the fitted curve at half-maximal effect
How it was run: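 Room-temperature luminescent CYP2D6 activity assay: compound preincubated 10 min with enzyme–substrate mix, NADPH-initiated reaction 1 h, detection reagent 20 min before reading.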

[14] = biological target: Thyrotropin-releasing hormone receptor (Homo sapiens) (UniProt P34981); experiment: qHTS assay to identify small molecule agonists of the thyrotropin-releasing hormone receptor (TRHR) signaling pathway (AID 1346891; calls by dose curve;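 also: HEK293 cells expressing TRHR with calcium dye readout; series mostly up to about 58 µM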)
How it was run: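 Overnight-plated (18 h, 37 °C, 5% CO2) TRHR-Hek293 cells; 2 h calcium dye at 37 °C; compound in DMSO; 3-min kinetic fluorescence read.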

[15] = qHTS assay to identify small molecule agonists of the progesterone receptor (PR) signaling pathway - cell viability counter screen (AID 1346799; calls by dose curve; also: nearly all actives have a fitted effect of over 45% in size)
How it was run: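 Using the same plates as the PR reporter screen, HEK293T PR-UAS-bla cells received compounds for 16 hr at 37C and were then lysed with CellTiter-Glo; luminescence was read 30 min later at room temperature.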

[16] = biological target: Thyrotropin-releasing hormone receptor (Homo sapiens) (UniProt P34981); experiment: qHTS assay to identify small molecule antagonists of the thyrotropin-releasing hormone receptor (TRHR) signaling pathway (AID 1346877; active = well fitted inhibition curve with a large enough effect in the repeat runs, not every such curve was filed as active; also: series mostly up to about 51 µM)
How it was run: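 Calcium signal in dye-loaded TRHR/HEK293 cells; compounds added 5 min before TRH (1 nM final); fluorescence monitored 3 min at 1 s steps.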

[17] = biological target: Nuclear receptor subfamily 1 group I member 2 (Rattus norvegicus) (UniProt Q9R1A7); experiment: Rat pregnane X receptor (rPXR) activation by small molecules, qHTS assay (AID 1346983); conditions: rPXR luciferase reporter cells, One-Glo luminescence, 24 h; stronger effect = higher value; also: nearly all actives have a fitted effect of over 20% in size
How it was run: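 Luminescent readout (One-Glo luciferase, 30 min room temperature) followed 24 hr compound treatment at 37 C of rPXR cells plated 2,000 per well and preincubated 5hr; qHTS format with compounds delivered in DMSO.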

[18] = biological target: Nuclear receptor subfamily 1 group I member 2 (Homo sapiens) (UniProt O75469); experiment: CYP3A4 induction through human pregnane X receptor (PXR) by small molecules, qHTS assay (AID 1346984); also: nearly all actives have a fitted effect of over 40% in size
How it was run: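 Cells (DPX-2; HepG2 with PXR element plus CYP3A4-promoter luciferase) settled 5hr, then were treated 24hr at 37C. A 3hr, 3uM-final Luciferin-IPA step preceded luminescence measurement with One-Glo.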

[19] = biological target: Nuclear receptor subfamily 1 group I member 2 (Homo sapiens) (UniProt O75469); experiment: Human pregnane X receptor (PXR) activation by small molecules, qHTS assay (AID 1346985); also: nearly all actives have a fitted effect of over 40% in size
How it was run: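 DPX-2 cells (HepG2 co-transfected with a PXR response element and a CYP3A4-promoter luciferase construct) were seeded at 2,000 per well, rested 5 hr at 37C, then exposed to DMSO-dissolved compounds for 24 hr. Activation was read as luciferase luminescence.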

Nuclear receptor subfamily 1 group I member 2 (Homo sapiens), sequence (O75469 whole entry, looked up): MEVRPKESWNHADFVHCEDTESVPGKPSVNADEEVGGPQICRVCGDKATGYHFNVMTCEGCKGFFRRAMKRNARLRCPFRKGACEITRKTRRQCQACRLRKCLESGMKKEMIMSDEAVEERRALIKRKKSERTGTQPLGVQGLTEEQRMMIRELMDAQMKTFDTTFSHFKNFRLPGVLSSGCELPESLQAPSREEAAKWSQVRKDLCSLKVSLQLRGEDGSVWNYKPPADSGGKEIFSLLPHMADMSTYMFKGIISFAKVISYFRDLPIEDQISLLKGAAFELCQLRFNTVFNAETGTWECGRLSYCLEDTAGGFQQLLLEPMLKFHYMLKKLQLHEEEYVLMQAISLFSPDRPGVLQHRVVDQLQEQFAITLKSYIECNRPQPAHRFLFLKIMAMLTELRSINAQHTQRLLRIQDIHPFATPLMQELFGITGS
Thyrotropin-releasing hormone receptor (Homo sapiens), sequence (P34981 whole entry, looked up): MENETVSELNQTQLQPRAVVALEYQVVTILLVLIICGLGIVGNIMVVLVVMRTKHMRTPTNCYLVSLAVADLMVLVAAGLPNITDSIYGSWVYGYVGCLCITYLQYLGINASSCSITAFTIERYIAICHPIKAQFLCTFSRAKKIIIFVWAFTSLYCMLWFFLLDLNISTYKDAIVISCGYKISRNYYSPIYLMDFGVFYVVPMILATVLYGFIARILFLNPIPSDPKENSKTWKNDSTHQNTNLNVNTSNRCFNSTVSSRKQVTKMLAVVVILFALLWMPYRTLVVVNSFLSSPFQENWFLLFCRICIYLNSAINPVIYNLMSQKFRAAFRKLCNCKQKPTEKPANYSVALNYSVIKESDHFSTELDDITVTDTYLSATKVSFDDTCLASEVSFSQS
Nuclear receptor subfamily 1 group I member 2 (Rattus norvegicus), sequence (Q9R1A7 whole entry, looked up): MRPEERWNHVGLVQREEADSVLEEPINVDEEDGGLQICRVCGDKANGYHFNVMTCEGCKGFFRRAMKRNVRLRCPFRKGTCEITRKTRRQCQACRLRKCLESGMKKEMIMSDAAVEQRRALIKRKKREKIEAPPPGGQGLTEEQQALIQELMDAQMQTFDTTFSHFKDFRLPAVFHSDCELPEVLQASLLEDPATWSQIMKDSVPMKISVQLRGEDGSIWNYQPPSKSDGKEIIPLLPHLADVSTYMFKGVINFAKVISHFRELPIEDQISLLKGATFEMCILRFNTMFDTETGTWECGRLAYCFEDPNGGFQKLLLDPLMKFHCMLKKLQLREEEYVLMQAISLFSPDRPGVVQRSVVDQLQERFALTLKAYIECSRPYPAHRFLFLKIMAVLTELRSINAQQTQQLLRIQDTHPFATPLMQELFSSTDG
Progesterone receptor (Homo sapiens), sequence (P06401 whole entry, looked up): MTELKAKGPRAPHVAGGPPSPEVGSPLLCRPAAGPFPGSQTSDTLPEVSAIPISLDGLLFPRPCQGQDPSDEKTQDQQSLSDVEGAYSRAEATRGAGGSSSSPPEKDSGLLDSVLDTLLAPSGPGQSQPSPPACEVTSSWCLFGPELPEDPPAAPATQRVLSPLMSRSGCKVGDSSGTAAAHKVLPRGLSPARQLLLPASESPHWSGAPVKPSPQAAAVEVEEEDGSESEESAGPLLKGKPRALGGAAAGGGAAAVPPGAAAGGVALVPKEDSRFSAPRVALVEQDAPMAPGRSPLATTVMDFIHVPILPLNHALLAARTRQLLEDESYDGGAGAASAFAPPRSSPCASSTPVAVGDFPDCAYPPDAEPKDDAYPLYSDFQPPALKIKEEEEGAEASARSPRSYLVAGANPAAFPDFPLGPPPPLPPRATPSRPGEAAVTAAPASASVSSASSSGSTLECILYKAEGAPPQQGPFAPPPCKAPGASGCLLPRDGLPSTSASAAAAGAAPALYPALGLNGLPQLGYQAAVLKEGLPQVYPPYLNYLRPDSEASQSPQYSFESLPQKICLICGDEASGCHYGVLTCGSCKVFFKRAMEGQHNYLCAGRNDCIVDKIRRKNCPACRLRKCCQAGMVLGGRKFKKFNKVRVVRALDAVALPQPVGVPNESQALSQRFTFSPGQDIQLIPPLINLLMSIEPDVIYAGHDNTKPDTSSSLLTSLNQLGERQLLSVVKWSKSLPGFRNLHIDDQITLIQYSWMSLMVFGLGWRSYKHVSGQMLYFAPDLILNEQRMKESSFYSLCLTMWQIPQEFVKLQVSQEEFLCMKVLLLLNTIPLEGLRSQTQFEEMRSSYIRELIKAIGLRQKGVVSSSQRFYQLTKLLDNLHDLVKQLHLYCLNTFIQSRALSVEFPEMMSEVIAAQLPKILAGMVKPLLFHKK
Cytochrome P450 2D6 (Homo sapiens), sequence (P10635 whole entry, looked up): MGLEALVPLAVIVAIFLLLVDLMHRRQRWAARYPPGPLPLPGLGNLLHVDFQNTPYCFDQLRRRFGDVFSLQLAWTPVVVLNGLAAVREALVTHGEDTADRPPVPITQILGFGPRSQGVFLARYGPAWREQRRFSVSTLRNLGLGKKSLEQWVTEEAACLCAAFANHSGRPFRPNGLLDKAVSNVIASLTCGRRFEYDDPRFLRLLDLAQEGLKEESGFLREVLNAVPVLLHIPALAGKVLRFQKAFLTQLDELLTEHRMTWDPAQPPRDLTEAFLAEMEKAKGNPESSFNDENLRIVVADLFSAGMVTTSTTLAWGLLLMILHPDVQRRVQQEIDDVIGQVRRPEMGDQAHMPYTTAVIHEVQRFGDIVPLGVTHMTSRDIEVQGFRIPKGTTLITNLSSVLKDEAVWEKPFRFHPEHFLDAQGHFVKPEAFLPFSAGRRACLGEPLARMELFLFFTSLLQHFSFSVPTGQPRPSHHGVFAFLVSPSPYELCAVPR

Row | SMILES | Potency [1] | Potency [2] | Potency [3] | Potency [4] | Potency [5] | Potency [6] | Potency [7] | Potency [8] | Potency [9] | Potency [10] | Potency [11] | Potency [12] | Potency [13] | outcome [14] | Potency [15] | Potency [16] | max activation [17] | Potency [18] | outcome [19]
1 | CCCCCCCCO | inactive | inactive | inactive | inactive | inactive | inactive | inactive | inactive | inactive | inactive | inactive | inactive | inactive |  |  |  |  |  | 
2 | CN=C(NC#N)NCCSCc1nc[nH]c1C | inactive | inactive | inactive | inactive | inactive |  | inactive | inactive | inactive | inactive | inactive |  |  | inactive |  |  |  |  | 
3 | C=C(CC(=O)O)C(=O)O | inactive | inactive |  | inactive | inactive |  |  | inactive | inactive |  | inactive |  |  | inactive | inactive | inactive |  |  | 
4 | CN1Cc2c(N)cccc2C(c2ccccc2)C1 (centres undefined) | inactive | inactive | inactive | inactive | inactive |  | inactive | inactive | inactive | inactive | inactive | inactive | 5.03 µM (active) and 12.3 µM (active) |  |  |  | -2.53% (inactive) | inactive | inactive
5 | O=C1O[C@H]([C@H](O)CO)C(O)=C1O | inactive | inactive | inactive | inactive | inactive |  | inactive | inactive | inactive | inactive | inactive | inactive |  |  |  |  |  |  | 
6 | CC[N+](CC)(CC(=O)Nc1c(C)cccc1C)Cc1ccccc1 | inactive | inactive | inactive | inactive | inactive | inactive | inactive | inactive | inactive |  | inactive |  | 11.2 nM (active) and inactive |  |  |  |  |  | 
7 | CC(C)(CO)CO | inactive | inactive | inactive | inactive | inactive | inactive | inactive | inactive | inactive | inactive | inactive | inactive |  |  | inactive |  |  |  | 
8 | Cc1cc(C)cc(O)c1 | inactive | inactive | inactive | inactive | inactive | inactive | 6.31 µM (active) and inactive | 12.2 µM (active) and inactive | 1.73 µM (active) and inactive |  |  | inactive |  |  |  | inactive |  |  | 
9 | Cc1cc(CC(=O)O)n(C)c1C(=O)c1ccc(Cl)cc1 | inactive |  | inactive | inactive | inactive |  | inactive | inactive | inactive | inactive | inactive |  | inactive | inactive | inactive | inactive | -4.94% (inactive) and -11.5% (inactive) |  | 
10 | C=CC(C)(C)C | inactive | inactive |  | inactive | inactive | inactive | inactive | inactive | inactive |  | inactive | inactive |  |  | inactive |  |  |  | 
11 | NC(=O)NC(N)=O | inactive | inactive |  | inactive | inactive | inactive | inactive | inactive | inactive | inactive | inactive | inactive |  |  | inactive |  |  |  | 
12 | Cc1ccncc1 | inactive | inactive | inactive | inactive | inactive | inactive | inactive | inactive | inactive |  | inactive | inactive | inactive |  |  | inactive |  |  | 
13 | CCCOCC(C)O (centres undefined) | inactive | inactive | inactive | inactive | inactive |  | inactive | inactive | inactive | inactive | inactive | inactive |  |  |  | inactive |  |  | 
14 | N#CCC(=O)O | inactive | inactive | inactive | inactive | inactive | inactive | inactive | inactive | inactive |  | inactive |  | inactive |  | inactive |  |  |  | 
15 | O=[N+]([O-])c1ccccc1C(F)(F)F | inactive | inactive |  | inactive | inactive | inactive | inactive | inactive | inactive | inactive | inactive | inactive |  |  | inactive |  |  |  | 
16 | CC(C)(C)NC[C@H](O)COc1nsnc1N1CCOCC1 | inactive | inactive | inactive | inactive | inactive |  | inactive | inactive | inactive |  | inactive |  |  |  | inactive |  |  |  | 
17 | CC(=O)Nc1ccc(CC(=O)O)cc1 | inactive | inactive |  | inactive | inactive | inactive | inactive | inactive | inactive |  | inactive | inactive | inactive | inactive | inactive |  | -3.84% (inactive) | inactive | inactive
18 | C=C1C[C@]23C[C@@]1(O)CC[C@H]2[C@@]12C=C[C@H](O)[C@@](C)(C(=O)O1)[C@H]2[C@@H]3C(=O)O | inactive | inactive |  | inactive | inactive |  |  | inactive | inactive |  | inactive |  |  |  |  |  |  |  | 
19 | CC(C)=CCC/C(C)=C/C=O | inactive | inactive | inactive | inactive | inactive |  | inactive | inactive | inactive | inactive | inactive | inactive | inactive |  | inactive |  |  |  | 
20 | CC(=O)OCc1ccc2c(c1)OCO2 | inactive | inactive |  | inactive | inactive | inactive | inactive | inactive | inactive |  | inactive | inactive |  | inactive | inactive |  |  |  | 
21 | OCC(CO)(CO)CO | inactive | inactive | inactive | inactive | inactive | inactive | inactive | inactive | inactive |  | inactive | inactive |  |  |  | inactive |  |  | 
22 | NCCNCCNCCN | inactive | inactive | inactive | inactive | inactive | inactive | inactive | inactive | inactive | inactive | inactive |  |  |  |  | inactive | -2.83% (inactive) |  | 
